Screens: PubChem, several laboratories
E coli Lon inh – E. coli protease La inhibition; P0A9M0; purified E. coli Lon protease, fluorescence polarization; inhibition, % at 7.94 µM; 360,000 compounds, 0.42% hits; AID 602123; in the data active means inhibition above about 13%, passing the limit was not always enough;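 further: 0% = enzyme with probe and DMSO and 100% = no enzyme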
Target sequence (P0A9M0 whole entry, looked up): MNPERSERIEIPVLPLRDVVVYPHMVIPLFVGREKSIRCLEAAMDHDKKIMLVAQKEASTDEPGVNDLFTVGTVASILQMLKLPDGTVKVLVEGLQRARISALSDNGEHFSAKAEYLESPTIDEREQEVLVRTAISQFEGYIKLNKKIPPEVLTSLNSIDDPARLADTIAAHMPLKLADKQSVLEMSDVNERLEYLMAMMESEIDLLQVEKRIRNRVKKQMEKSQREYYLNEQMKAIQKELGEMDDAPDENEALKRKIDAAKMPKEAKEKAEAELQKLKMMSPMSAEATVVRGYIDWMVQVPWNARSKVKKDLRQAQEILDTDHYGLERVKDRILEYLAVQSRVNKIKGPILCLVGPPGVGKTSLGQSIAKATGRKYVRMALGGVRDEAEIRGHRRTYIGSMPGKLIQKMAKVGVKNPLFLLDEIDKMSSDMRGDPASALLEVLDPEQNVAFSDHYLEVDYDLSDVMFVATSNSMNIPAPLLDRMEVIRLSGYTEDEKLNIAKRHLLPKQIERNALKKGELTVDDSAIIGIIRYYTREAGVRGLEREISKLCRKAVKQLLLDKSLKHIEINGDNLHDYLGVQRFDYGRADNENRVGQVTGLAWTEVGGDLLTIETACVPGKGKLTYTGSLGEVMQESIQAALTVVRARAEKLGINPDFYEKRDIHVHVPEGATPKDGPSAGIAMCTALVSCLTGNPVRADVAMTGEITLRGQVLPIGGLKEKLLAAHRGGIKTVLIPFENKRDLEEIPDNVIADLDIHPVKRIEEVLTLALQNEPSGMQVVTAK
Keap1-Nrf2 PPI – Keap1-Nrf2 (human) interaction inhibition | Q14145 | Keap1 Kelch-Nrf2 peptide fluorescence polarization, 1536-well | inhibition, % at 9.4 µM | 340,000 compounds, 0.15% hits; in the data active means inhibition above about 12%; inconclusive means no clear call, values can overlap the other calls; inactive means below about 7.3%;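 further: human Keap1 Kelch domain with fluorescein labeled Nrf2 9mer peptide probe; 0% = neutral control wells and 100% = peptide positive control; higher means more block of Keap1 binding to Nrf2 peptide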
ZTA counter – counter-screen for EBNA-1 inhibitors: inhibitors of Epstein-Barr virus ZTA; P03206; ZTA-DNA binding, fluorescence polarization; inhibition, % at 11 µM; 320,000 compounds, 0.15% hits; in the data active means inhibition above about 33%
LANA DNA inh – inhibitors of KSHV LANA C-terminal domain DNA binding; MBP-C-LANA/FAM-LBS DNA binding, fluorescence polarization; inhibition, % at 9 µM; 340,000 compounds, 0.078% hits; AID 504423;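 active means highest replicate inhibition at or above 60% at 9 µM, even if other replicates fall short; inactive means all replicates below 60% inhibition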;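 further: 0% = neutral control wells and 100% = 4 µM acridine orange control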
EBNA-1 inhibitor – blocks EBNA-1 binding to DNA. EBNA-1 DNA binding, fluorescence polarization. inhibition, % at 14.8 µM. 300,000 compounds, 0.34% hits. AID 1950; in the data active means inhibition above about 28%
eLon confirm – E. coli Lon inhibition confirmation. purified E. coli Lon, fluorescence polarization. 1,400 compounds, 31% hits. inhibition, % at 7.94 µM. shares compounds with E coli Lon inh. AID 602230; in the data active means inhibition above about 16%;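 further: 0% = enzyme with probe and DMSO and 100% = no enzyme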
Active calls of the source: *; ? = inconclusive; nt = no result given; + = active, no number. Most compounds without a hit are left out; they make up all but 0.85% or so of the library.

SMILES	E coli Lon inh	Keap1-Nrf2 PPI	ZTA counter	LANA DNA inh	EBNA-1 inhibitor	eLon confirm
O=C(O)CC/C(=C\c1ccc2c(c1)OCO2)c1nc2ccccc2s1	26*	1	-6	0	0	-17
COC(=O)c1cn(NC(=O)c2ccc(OC)c(OC)c2)c(=O)c2ccccc12	3	4	1	1	3	nt
CCOC(=O)C1=C(COC(=O)Cc2c(F)cccc2Cl)NC(=O)NC1C (centres undefined)	24*	-4	-5	-1	nt	-1
COc1ccc(Nc2nc3ccccc3n3nnnc23)cc1	-7	0	-1	1	5	nt
COc1cc(NC(=O)c2cc(-c3cc(F)ccc3OC(C)C)n[nH]2)cc(OC)c1OC	9	nt	nt	nt	nt	nt
CS(=O)(=O)c1sc2nc(-c3cccs3)cc(-c3ccccc3)c2c1N	20*	-5	13	0	9	-23
CC1CC(C)CN(C(=O)COC(=O)COc2ccc(C#N)cc2)C1 (centres undefined)	11	2	nt	-1	nt	nt
CC(C)=CCc1c2c(c3occ(-c4ccc(O)c(O)c4)c(=O)c3c1O)C=CC(C)(C)O2	-13	-2	nt	0	nt	nt
Cc1ccc[n+](-c2nc([O-])sc2C=O)c1	92*	63*	-22	83*	-1	148*
CN(C)c1ccccc1-c1cc(NC=O)c2ncc(-c3cccc(C(F)(F)F)c3)n2c1	+	nt	nt	nt	nt	+
O=C(N/N=C/c1cccnc1)c1ccccc1	-9	3	28	0	13	nt
CCOCCCNC(=O)C(NC(=O)CNC(C)=O)c1ccc(Cl)cc1 (centres undefined)	-2	4	0	-1	-2	nt
CCn1c(SCC(=O)Nc2cccc(NC(C)=O)c2)nc2c([nH]c3ccccc32)c1=O	-3	-3	4	3	-3	nt
CCCOc1cccc(C(=O)NCCNC(=O)c2ccco2)c1	8	-5	6	0	-1	nt
O=C(Nc1ccncc1)c1cc(S(=O)(=O)N2CCCC2)ccc1Cl	21*	-6	nt	-2	nt	-5
O=C(CSc1nncs1)Nc1ccc(Cl)cc1C(F)(F)F	-7	-3	-28	3	-1	nt
N=C1CCCC1C(=S)SCCC(N)=O (centres undefined)	-8	nt	nt	nt	nt	nt
CCN(CC)c1ccc(N=C2C=CC(=O)C=C2NC(C)=O)cc1	38*	nt	nt	nt	nt	-11
O=C(NCCCN1CCCC1)Nc1ccccc1[N+](=O)[O-]	16*	-1	-3	0	5	9
Cn1c2ccccc2c(=O)c2ccc(NCc3ccc4c(c3)OCO4)cc21	17*	1	nt	1	nt	3
CC(=O)c1sc(NC(=O)c2cc(=O)c3ccccc3o2)nc1C	-2	0	-10	0	-6	nt
CC(=O)c1ccc(NC(=O)CSc2nnc(NC(=O)C3CC3)s2)cc1	0	3	13	0	5	nt
CCOC(=O)NC(=O)/C(C#N)=C\Nc1sccc1C(=O)OC	+	?	1	13	-6	2
Cc1ccc(NC(=O)CS(=O)CC(=O)Nc2ccccc2-c2ccc(C)o2)cc1 (centres undefined)	114*	2	-5	0	-3	0
COc1c(Br)cc(/C=N/n2c(-c3ccccc3)n[nH]c2=S)c(O)c1Br	19*	-3	-14	3	-7	-11
SMILES	E coli Lon inh	Keap1-Nrf2 PPI	ZTA counter	LANA DNA inh	EBNA-1 inhibitor	eLon confirm
COc1ccc2[nH]c(C)c(CCN(Cc3cccs3)C(=S)Nc3ccccc3)c2c1	68*	9	5	8	-1	22*
CC(=O)c1cccc(NC(=O)COC(=O)Cn2cnc3ccccc32)c1	-9	1	nt	1	nt	nt
COc1ccc(C=NOCC(=O)OCC(=O)Nc2ccc(OC)cc2)cc1	50*	0	nt	0	nt	21*
COc1ccc(C)cc1NC(=O)C(c1ccccc1)N1CCNC(=O)C1 (centres undefined)	11	-6	-10	0	-3	nt
Nc1c(C(=O)NC2CC2)c2nc3ccccc3nc2n1-c1ccc2c(c1)OCO2	19*	0	-8	4	1	31*
COc1ccc2c(=O)c3c(=O)n(Cc4ccco4)c(-c4ccccc4)nc3oc2c1	-10	-1	-9	1	0	nt
O=[N+]([O-])c1ccc(-c2ccc(/C=N/c3c(-c4ccco4)nc4ccccn34)o2)cc1	80*	-2	22	0	0	18*
O=c1c2ccccc2[nH]c2ccc(O)cc12	84*	-3	-3	25	4	71*
COc1cc(N=Nc2ccccc2C(=O)O)ccc1O	-5	-7	-7	4	-10	nt
CCCCOC(=O)Nc1ccc(S(=O)(=O)Nc2ncccn2)cc1	21*	2	-3	5	-8	30*
COc1ccccc1-c1nc2n(n1)C(c1ccc(Cl)cc1)C(C(N)=O)=C(C)N2 (centres undefined)	16*	-1	-19	2	-8	-8
O=C(CS(=O)(=O)c1cn(Cc2ccc(Cl)cc2)c2ccccc12)N1CCCCC1	17*	-8	-10	0	18	5
CC1CCC2(CC1)NC(=O)N(CC(=O)Nc1ccc(N3CCCCC3)cc1)C2=O (centres undefined)	-3	nt	nt	nt	nt	nt
O=C(NCC(F)(F)F)c1csc([C@@H]2O[C@H](CO)[C@H](O)[C@H](O)[C@H]2O)n1	-2	nt	nt	nt	nt	nt
CC(C)CC(NC(=O)OC(C)(C)C)C(=O)O (centres undefined)	19*	-2	6	-1	-13	-6
COc1ccc(C(=O)N=S2CCN(C(=O)c3ccc(Cl)cc3)CC2)cc1	103*	nt	-11	nt	-9	12
CC(C)(C)OC(=O)C[C@@H]1C/C=C\C[C@H](CC(=O)NCCO)C(=O)N2CCC[C@H]2COC1=O	111*	0	nt	2	nt	-7
O=C(CN1CCCc2ccccc21)Nc1cc(S(=O)(=O)N2CCCC2)ccc1Cl	-15	-6	8	0	nt	nt
Nc1[nH]n(-c2c(Cl)cc(Cl)cc2Cl)c(=O)c1N=Nc1ccc(S(=O)(=O)Nc2ncccn2)cc1	21*	-2	nt	-3	nt	9
CC(C)(O)[C@H]1Cc2cc3ccc(=O)oc3cc2O1	-2	0	1	0	-13	nt
CCOc1ccc(-c2cc(C(=O)OC)nc3c2c(=O)n(C)c(=O)n3C)cc1	-4	-3	7	1	-2	nt
COc1ccc(CNC(=O)C2Cc3c(-c4ccc5c(c4)OCO5)ccnc3O2)cc1OC (centres undefined)	4	nt	nt	nt	nt	nt
O=C1C2C3C=CC(C4CC34)C2C(=O)N1/N=C/c1ccc(-c2ccc(F)cc2[N+](=O)[O-])o1 (centres undefined)	19*	0	5	2	-21	71*
CCn1c(CC(=O)Nc2ccccc2F)nnc1SCC(=O)NC1CCCC1	17*	5	-9	1	5	5
O=C1C=C(N2CCOCC2)c2cccc3cccc1c23	183*	nt	nt	nt	nt	6
CN1CCc2c(sc(NC(=O)c3ccc(C(=O)c4ccccc4)cc3)c2C(N)=O)C1	45*	-2	-7	1	5	-46
